Data on 10 molecules can be found in PubChem BioAssay (NCI).

Assay [1] in a line: NCI Yeast Anticancer Drug Screen. Data for the rad50 strain (AID 155).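 Also: 0% = growth of vehicle-only cultures of the same strain.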 The conditions noted are these: S. cerevisiae rad50 strain growth inhibition, hits give high values. Put shortly:
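Relative growth inhibition (compound vs vehicle) was measured in yeast with a defined repair-gene alteration.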

Assay [2] in a line: NCI Yeast Anticancer Drug Screen. Data for the mec2-1 strain (AID 157). The conditions noted are these: S. cerevisiae mec2-1 strain, hits give high values. In short, it runs like this: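 Growth inhibition is read against vehicle-treated controls after compound exposure of the mec2-1 yeast strain, which is defective in DNA damage repair or cell cycle control.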
A short description of assay [3]: NCI Yeast Anticancer Drug Screen. Data for the sgs1 mgt1 strain (AID 161).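 Also: 0% = growth of cultures given vehicle only.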 The note with it: S. cerevisiae sgs1 mgt1 strain, hits give high values. In short, it runs like this: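 Yeast cells carrying a defined DNA-repair defect were exposed to test compounds. Growth inhibition was measured relative to vehicle-treated controls.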
A short description of assay [4]: NCI Yeast Anticancer Drug Screen. Data for the cln2 rad14 strain (AID 165).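 Also: 0% = growth equal to vehicle treated cultures.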 The note with it: S. cerevisiae cln2 rad14 strain, hits give high values. In short, it runs like this: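 Growth inhibition, relative to vehicle-treated controls, is the read-out. The test organism is a yeast strain with defined genetic alterations, cln2 rad14.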
Assay [5] can be described thus: NCI Yeast Anticancer Drug Screen. Data for the bub3 strain (AID 167). The conditions noted are these: S. cerevisiae bub3 mutant strain, hits give high values. In short, it runs like this: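 Screening used yeast with an engineered genetic alteration affecting cell cycle control. Compound-exposed cultures were compared with vehicle cultures, and reduced growth was taken as inhibition.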

The nature of assay [6]: NCI Yeast Anticancer Drug Screen. Data for the mlh1 rad18 strain (AID 175). The note with it: S. cerevisiae mlh1 rad18 strain growth inhibition, hits give high values. Put shortly:
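Cells of a genetically altered yeast strain, deficient in DNA damage repair, were treated with compound. Their growth was then compared with that of vehicle-treated cultures to give inhibition.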

[7] abbreviates: at 5.0 µM (retest, dose inferred, filed as 0.5).
The mark [8] stands for this setting: at 50.0 µM (retest, dose inferred, filed as 5.0).

The panel holds about 79,000 compounds, 15% with a hit somewhere; the sample as a whole holds those more often. A number with no mark means an inactive call. Calls of active or inactive are those of the source. Rule as the data show it: active = growth inhibition above about 70%; inactive = the rest.

Regarding `CC(C)(C)C(=O)CC(=O)C(F)(F)C(F)(F)C(F)(F)F.CC(C)(C)C(=O)CC(=O)C(F)(F)C(F)(F)C(F)(F)F.CC(C)(C)C(=O)CC(=O)C(F)(F)C(F)(F)C(F)(F)F.[Fe]`, the growth inhibition was 21% in assay [1] (setting [7]); 85% (active) in assay [1] (setting [8]); 38.5% in assay [1] (at 50.0 µM); 5% in assay [2] (setting [7]); 88% (active) in assay [2] (setting [8]); 9.3% in assay [2] (at 50.0 µM). Further, the growth inhibition in assay [3] (setting [7]) is 43%; in assay [3] (setting [8]), 88% (active); in assay [3] (at 50.0 µM), 74.9% (active); in assay [4] (setting [7]), 13%; in assay [4] (setting [8]) it was 91% (active); in assay [4] (at 50.0 µM), 19.8%. Further, the growth inhibition in assay [5] (setting [7]) is -1%; in assay [5] (setting [8]), 37%; in assay [5] (at 50.0 µM), -1.15%; in assay [6] (setting [7]) it was 32%; in assay [6] (setting [8]) it was 93% (active); in assay [6] (at 50.0 µM), 84.5% (active).

Turning to `COc1cc(C2c3cc4c(cc3[C@@H](Nc3ccc5c(c3)OCCO5)C3COC(=O)[C@H]23)OCO4)cc(OC)c1O` (stereo not given in full), the growth inhibition in assay [1] (setting [7]) was 96% (active); in assay [1] (setting [8]) it was 93% (active); in assay [1] (at 50.0 µM), 85.2% (active); in assay [2] (setting [7]), 97% (active); in assay [2] (setting [8]), 94% (active); in assay [2] (at 50.0 µM), 91.2% (active). The growth inhibition in assay [3] (setting [7]) is 99% (active); in assay [3] (setting [8]), 99% (active); in assay [3] (at 50.0 µM) it was 87.3% (active); in assay [4] (setting [7]), 98% (active); in assay [4] (setting [8]), 99% (active); in assay [4] (at 50.0 µM) it was 85.8% (active). Besides, the growth inhibition in assay [5] (setting [7]) is 98% (active); in assay [5] (setting [8]), 99% (active); in assay [5] (at 50.0 µM), 87.2% (active); in assay [6] (setting [7]) it was 95% (active); in assay [6] (setting [8]) it was 90% (active); in assay [6] (at 50.0 µM), 88.8% (active).

`CCCCCCCCCCCC1=NCCN1CCNCCCC`: the growth inhibition is 6% in assay [1] (setting [7]); 75% (active) in assay [1] (setting [8]); 36.6% in assay [1] (at 50.0 µM); 5% in assay [2] (setting [7]); 90% (active) in assay [2] (setting [8]); 98.7% (active) in assay [2] (at 50.0 µM). In addition, the growth inhibition in assay [3] (setting [7]) is 6%; in assay [3] (setting [8]), 96% (active); in assay [3] (at 50.0 µM) it was 44.2%; in assay [4] (setting [7]), 9%; in assay [4] (setting [8]) it was 66%; in assay [4] (at 50.0 µM), 97.3% (active). Besides, the growth inhibition was 4% in assay [5] (setting [7]); 79% (active) in assay [5] (setting [8]); 98.4% (active) in assay [5] (at 50.0 µM); 11% in assay [6] (setting [7]); 92% (active) in assay [6] (setting [8]); 98.8% (active) in assay [6] (at 50.0 µM).

For `COC/C(Br)=C\SC#N` (tested in a mixture with another compound), the growth inhibition in assay [1] (setting [7]) is 0%; in assay [1] (setting [8]), 34%; in assay [1] (at 50.0 µM), 98.8% (active); in assay [2] (setting [7]) it was -14%; in assay [2] (setting [8]), 23%; in assay [2] (at 50.0 µM) it was 98.7% (active). Also, the growth inhibition in assay [3] (setting [7]) is -2%; in assay [3] (setting [8]), 40%; in assay [3] (at 50.0 µM), 98.9% (active); in assay [4] (setting [7]) it was -5%; in assay [4] (setting [8]), 61%; in assay [4] (at 50.0 µM), 97.7% (active). The growth inhibition was -6% in assay [5] (setting [7]); 53% in assay [5] (setting [8]); 98.2% (active) in assay [5] (at 50.0 µM); 16% in assay [6] (setting [7]); 38% in assay [6] (setting [8]); 98.2% (active) in assay [6] (at 50.0 µM).

Take `O=C1CCC/C(c2ccccc2)=N\N=C/1c1ccccc1`: the growth inhibition in assay [1] (setting [7]) was 7%; in assay [1] (setting [8]), 12%; in assay [1] (at 50.0 µM), 54.8%; in assay [2] (setting [7]), 10%; in assay [2] (setting [8]), 16%; in assay [2] (at 50.0 µM) it was -6.6%. The growth inhibition in assay [3] (setting [7]) is 10%; in assay [3] (setting [8]), 34%; in assay [3] (at 50.0 µM), 21.6%; in assay [4] (setting [7]), 8%; in assay [4] (setting [8]) it was 12%; in assay [4] (at 50.0 µM), -5.1%. Further, the growth inhibition in assay [5] (setting [7]) was 11%; in assay [5] (setting [8]) it was 33%; in assay [5] (at 50.0 µM), 24.3%; in assay [6] (setting [7]), 4%; in assay [6] (setting [8]) it was 18%; in assay [6] (at 50.0 µM), 23.6%.

Consider `CC(=O)C(=Cc1ccc(C=C(C(C)=O)C(C)=O)cc1)C(C)=O`, for which the growth inhibition in assay [1] (setting [7]) was -1%; in assay [1] (setting [8]), 30%; in assay [1] (at 50.0 µM), 45%; in assay [2] (setting [7]), 5%; in assay [2] (setting [8]) it was 40%; in assay [2] (at 50.0 µM) it was 58.5%. In addition, the growth inhibition was 11% in assay [3] (setting [7]); 61% in assay [3] (setting [8]); 58.5% in assay [3] (at 50.0 µM); 11% in assay [4] (setting [7]); 8% in assay [4] (setting [8]); 46.4% in assay [4] (at 50.0 µM). For the same molecule, the growth inhibition in assay [5] (setting [7]) is -5%; in assay [5] (setting [8]) it was 30%; in assay [5] (at 50.0 µM), 4.7%; in assay [6] (setting [7]), 22%; in assay [6] (setting [8]), 91% (active); in assay [6] (at 50.0 µM), 94.7% (active).

`O=C(/C=C/C=C/c1ccccc1)c1ccco1`: the growth inhibition in assay [1] (setting [7]) is -7%; in assay [1] (setting [8]) it was -16%; in assay [1] (at 50.0 µM), 83% (active); in assay [2] (setting [7]), 14%; in assay [2] (setting [8]), 5%; in assay [2] (at 50.0 µM) it was 90.3% (active). In addition, the growth inhibition in assay [3] (setting [7]) is -10%; in assay [3] (setting [8]), 28%; in assay [3] (at 50.0 µM), 91.7% (active); in assay [4] (setting [7]) it was 4%; in assay [4] (setting [8]), 28%; in assay [4] (at 50.0 µM), 50.4%. Moreover, the growth inhibition is -6% in assay [5] (setting [7]); 57% in assay [5] (setting [8]); 91.9% (active) in assay [5] (at 50.0 µM); -19% in assay [6] (setting [7]); 44% in assay [6] (setting [8]); 76% (active) in assay [6] (at 50.0 µM).

For the molecule `O=C(NNc1nc(-c2ccccc2)cs1)Nc1ccccc1`, the growth inhibition is 30% in assay [1] (setting [7]); 54% in assay [1] (setting [8]); 77.2% (active) in assay [1] (at 50.0 µM); 19% in assay [2] (setting [7]); 44% in assay [2] (setting [8]); 90.1% (active) in assay [2] (at 50.0 µM). Further, the growth inhibition in assay [3] (setting [7]) was 99% (active); in assay [3] (setting [8]) it was 98% (active); in assay [3] (at 50.0 µM), 88.5% (active); in assay [4] (setting [7]), 98% (active); in assay [4] (setting [8]), 97% (active); in assay [4] (at 50.0 µM), 23.6%. For the same molecule, the growth inhibition in assay [5] (setting [7]) was 99% (active); in assay [5] (setting [8]), 97% (active); in assay [5] (at 50.0 µM), 83.8% (active); in assay [6] (setting [7]), 48%; in assay [6] (setting [8]), 66%; in assay [6] (at 50.0 µM), 75.1% (active).

As to `S=C(N/N=C1\C=Cc2ccccc2C1)N/N=C1\C=Cc2ccccc2C1`, the growth inhibition was 0% in assay [1] (setting [7]); 17% in assay [1] (setting [8]); 55.5% in assay [1] (at 50.0 µM); -4% in assay [2] (setting [7]); 59% in assay [2] (setting [8]); 41.4% in assay [2] (at 50.0 µM). The growth inhibition was -7% in assay [3] (setting [7]); 45% in assay [3] (setting [8]); 41.7% in assay [3] (at 50.0 µM); 2% in assay [4] (setting [7]); 4% in assay [4] (setting [8]); 36.1% in assay [4] (at 50.0 µM). The growth inhibition in assay [5] (setting [7]) was -3%; in assay [5] (setting [8]), 36%; in assay [5] (at 50.0 µM), 62.4%; in assay [6] (setting [7]), 18%; in assay [6] (setting [8]), 56%; in assay [6] (at 50.0 µM), 71% (active).

Regarding `COC1CCC(O)C(CO)O1` (stereo not given), the growth inhibition in assay [1] (setting [7]) was 100% (active); in assay [1] (setting [8]), 99% (active); in assay [1] (at 50.0 µM) it was 99.5% (active); in assay [2] (setting [7]), 100% (active); in assay [2] (setting [8]), 99% (active); in assay [2] (at 50.0 µM), 99.6% (active). The growth inhibition in assay [3] (setting [7]) is 100% (active); in assay [3] (setting [8]), 99% (active); in assay [3] (at 50.0 µM) it was 99.7% (active); in assay [4] (setting [7]), 100% (active); in assay [4] (setting [8]), 99% (active); in assay [4] (at 50.0 µM), 99.6% (active). In addition, the growth inhibition in assay [5] (setting [7]) is 99% (active); in assay [5] (setting [8]) it was 99% (active); in assay [5] (at 50.0 µM) it was 99.5% (active); in assay [6] (setting [7]), 99% (active); in assay [6] (setting [8]), 99% (active); in assay [6] (at 50.0 µM) it was 99.5% (active).
